System: Vero E6 infected with SARS-CoV-2
Test: inhibition of SARS-CoV-2 cytopathic effect; higher = more antiviral protection, active = above 15
Conditions: 48 h

Measured: inhibition of SARS-CoV-2 cytopathic effect

CC(C)(C)C(=O)Oc1ccc(S(=O)(=O)Nc2ccccc2C(=O)NCC(=O)O)cc1 [sivelestat]
inactive: 1 nM 1.78% | 8.33 nM -0.24% | 100 nM 0.61% | 833.33 nM 1.84% | 10000 nM -1.94%

C[C@H](NC(=O)CNC(=O)c1cccc(Cl)c1)c1ccccc1
inactive: 1 nM -3.1% | 8.33 nM 0.31% | 100 nM -4.2% | 833.33 nM -1.91% | 10000 nM 0.27%

COc1cc(C(=O)NCc2ccc(OCCN(C)C)cc2)cc(OC)c1OC [trimethobenzamide]
inactive: 1 nM -2.2% | 8.33 nM -1.41% | 100 nM 2.21% | 833.33 nM -1.81% | 10000 nM -0.65%

CCn1c(=O)c2c(nc(/C=C/c3ccc(OC)c(OC)c3)n2C)n(CC)c1=O [istradefylline]
inactive: 1 nM 1.05% | 8.33 nM -1.49% | 100 nM -0.91% | 833.33 nM -0.33% | 10000 nM 2.33%

CC(C)(c1ccc(O)cc1)c1ccc(O)cc1 [bisphenol-A]
inactive: 1 nM 3.73% | 8.33 nM 8.2% | 100 nM 2.75% | 833.33 nM 1.31% | 10000 nM 4%

CC(C)C(N)C(=O)O (stereo in doubt) [L-valine]
inactive: 1 nM 0.78% | 8.33 nM -0.34% | 100 nM 0.64% | 833.33 nM -0.11% | 10000 nM 1.66%

COc1cc2c(cc1O)C(CCc1ccc(Cl)cc1)N(C)CC2 (stereo not given)
inactive: 1 nM 0.21% | 8.33 nM 2.27% | 100 nM 0.29% | 833.33 nM 0% | 10000 nM 0.49%

Cc1[nH]c(/C=C2\C(=O)Nc3ccccc32)c(C)c1CCC(=O)O [orantinib]
inactive: 1 nM -0.96% | 8.33 nM 2.48% | 100 nM 1.61% | 833.33 nM -0.48% | 10000 nM -0.87%

CCCCC/C=C\C/C=C\C/C=C\CCCCC(=O)O [gamma-linolenic-acid]
inactive: 1 nM -0.6% | 8.33 nM -2.39% | 100 nM -2.33% | 833.33 nM -1.24% | 10000 nM -1.03%

Nc1nc2c(c(N3CCNCC3)n1)CCC1=C2[C@@H]2CCCC[C@@H]2O1
inactive: 1 nM 1.61% | 8.33 nM 0.48% | 100 nM 1.56% | 833.33 nM 2.05% | 10000 nM -2.01%

O=C(O)C1=CCCN(CCON=C(c2ccccc2)c2ccccc2)C1
inactive: 1 nM -1.65% | 8.33 nM 0.36% | 100 nM 0.96% | 833.33 nM 0.86% | 10000 nM 2.06%

CC(=O)O/N=C1\C(=O)N(Cc2cc(Cl)ccc2Cl)c2ccc(Cl)cc21
inactive: 1 nM -1.23% | 8.33 nM 0.39% | 100 nM 0.49% | 833.33 nM 3.77% | 10000 nM 4.47%

OC[C@H]1O[C@@H](c2ccc(Cl)c(Cc3ccc(O[C@H]4CCOC4)cc3)c2)[C@H](O)[C@@H](O)[C@@H]1O [empagliflozin]
inactive: 1 nM 1.11% | 8.33 nM -0.27% | 100 nM 0.91% | 833.33 nM 1.13% | 10000 nM -2.24%

C[C@]12CCC(=O)C=C1CC[C@@H]1[C@@H]2[C@@H](O)C[C@@]2(C)[C@H]1CC[C@]2(O)C(=O)CO [hydrocortisone]
inactive: 1 nM -3.82% | 8.33 nM -3.12% | 100 nM -3.55% | 833.33 nM -4.8% | 10000 nM -3.51%

CNc1nc(NCc2ccc(NS(C)(=O)=O)cc2Cl)cc(-c2ccccn2)n1
inactive: 1 nM -1.79% | 8.33 nM -3% | 100 nM 0.48% | 833.33 nM -2.53% | 10000 nM 2.16%

Cc1nn(C)c2c1C(c1cccc(Cl)c1)=NCCN2 [zometapine]
inactive: 1 nM -1.8% | 8.33 nM -1.16% | 100 nM 1.14% | 833.33 nM -0.92% | 10000 nM -4.7%

CC(=C(CCO)SSCC1CCCO1)N(C=O)Cc1cnc(C)nc1N (stereo in doubt) [fursultiamine]
inactive: 1 nM 2.52% | 8.33 nM 0.44% | 100 nM 2.45% | 833.33 nM -1.75% | 10000 nM -2.11%

O=C1[C@H]2CCCC[C@H]2C(=O)N1CCCCN1CCN(c2nsc3ccccc23)CC1 [perospirone]
inactive: 1 nM -1.38% | 8.33 nM 3.93% | 100 nM 3.52% | 833.33 nM 3.58% | 10000 nM -1.69%

From the supplement of paper PMC13380429
